Bioassay records from PubChem.
BRCA1 expr act – BRCA1 expression activation; MCF7-BRCA1-FFLuc reporter, luminescence, 48 h; response scale: scaled: vehicle 0%, 10 µM genistein 100%; Potency, µM (titrated, usually from 46.1 µM), for the others: at the top dose activation, most hits filed as activators; hit rate 1.1% among 380,000; also: nearly all actives have a fitted effect of over 80% in size
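Reporter cells (MCF7, BRCA1 promoter-firefly luciferase) received library compounds across a concentration series for 48 h. End-point luminescence was measured and concentration-effect curves derived after normalization.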
PLK1 PBD inh – blocks phosphopeptide binding to human PLK1 polo-box domain; Potency, µM, for inactives: max response, negative = inhibition, hits mostly inhibitors; AID 720504; hit rate 2.8% among 360,000; P53350; Plk1 PBD binding of FITC phosphopeptide, fluorescence polarization; also: series mostly up to about 57 µM; % is scaled to controls: 0 for no effect and ±100 for the full control effect; nearly all actives have a fitted effect of over 65% in size
Tb PFK inh-1 – T. brucei PFK enzyme inhibition | O15648 | T. brucei PFK, ADP-Glo luminescence | Potency, µM (doses to about 57.5 µM), without a hit: top-dose activity, negative = inhibition, actives largely listed as inhibitors | hit rate 0.17% among 330,000 | AID 485367;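 also: 0% = uninhibited 1x PFK enzyme wells and -100% = no-enzyme wells; nearly all actives have a fitted effect of over 60% in size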
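Luminescent ADP detection (ADP-Glo, two-step: ATP depletion then ADP-to-ATP conversion for luciferase) reported PFK activity after 45 min room-temperature reaction of 1.25 nM enzyme with 0.5 mM F6P and 0.1 mM ATP at pH 8.0.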
VDR inhibitor – blocks the human vitamin D receptor; P11473; VDR-SRC2-3 peptide fluorescence polarization, 2 h; Potency, µM, for inactives: max response, negative = inhibition, actives largely listed as inhibitors; hit rate 0.93% among 400,000; AID 504847; also: % is scaled to controls: 0 for no effect and ±100 for the full control effect
Target sequence (P11473 whole entry, looked up): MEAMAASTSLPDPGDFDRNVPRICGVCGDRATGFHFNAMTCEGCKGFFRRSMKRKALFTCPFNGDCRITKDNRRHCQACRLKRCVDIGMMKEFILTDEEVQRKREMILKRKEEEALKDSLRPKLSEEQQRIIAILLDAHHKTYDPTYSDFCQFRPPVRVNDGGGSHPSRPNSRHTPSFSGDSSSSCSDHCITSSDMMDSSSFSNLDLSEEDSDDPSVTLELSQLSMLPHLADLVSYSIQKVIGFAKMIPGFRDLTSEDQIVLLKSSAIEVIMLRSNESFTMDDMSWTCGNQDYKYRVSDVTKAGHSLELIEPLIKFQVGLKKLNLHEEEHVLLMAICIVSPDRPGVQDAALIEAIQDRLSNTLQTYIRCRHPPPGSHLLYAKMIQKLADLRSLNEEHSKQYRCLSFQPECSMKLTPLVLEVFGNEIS
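Reagent solutions, kept cold and dark, are dispensed first; compounds are then pinned in at 23 nl, plates briefly spun, and incubated 2 h at ambient temperature. Inhibition of VDR–SRC2-3 peptide binding is read by fluorescence polarization.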
Tb PFK KinaseGlo – Tb phosphofructokinase inhibition, orthogonal luminescence | shares compounds with Tb PFK inh-1 | Tb PFK enzyme, ATP depletion, Kinase-Glo Plus luminescence | Potency, µM (doses to about 57.5 µM), for inactives: top-dose inhibition | hit rate 47% among 1,100 | AID 504636; calls by dose curve; also: nearly all actives have a fitted effect of over 60% in size
Tb PFK inh-2 – T. brucei PFK enzyme inhibition, hit validation; hit rate 41% among 1,100; purified T. brucei PFK, ADP-Glo luminescence, 45 min; AID 504637; Potency, µM (series often up to 57.5 µM), inactives show top-dose activity change, negative = inhibition, usual class: inhibitors; shares compounds with Tb PFK inh-1;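 also: plate controls were full PFK enzyme control for no effect and no enzyme control for full effect; nearly all actives have a fitted effect of over 60% in size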
* hit, by the source's call; u = inconclusive; x = no result given; ! = repeats disagree. The list is not random: actives were taken first. Their share in the collection is about 3.9%. Unless noted, calls follow the shape of the dose curve; as a rule, active = well fitted curve in the direction sought with a large enough effect; inconclusive = small, poorly fitted or top-dose-only effect, or another doubt; inactive = no such curve, though single readings can be large; an effect the other way counts as inactive or inconclusive. Potency is read from the fitted curve at half-maximal effect.

SMILES	BRCA1 expr act	PLK1 PBD inh	Tb PFK inh-1	VDR inhibitor	Tb PFK KinaseGlo	Tb PFK inh-2
Cc1cc(N(C)C)ccc1[N+](=O)[O-]	-17.0%	-1.1%	u	-4.4%	u	30.1µM*
CCOC(=O)Cc1[nH]nc2c1C(c1ccoc1)C(C#N)=C(N)O2 (centres undefined)	31.9%	u	-8.5%	8.7%	x	x
O=C(CCc1ccccc1)NNC(=O)c1ccc(NC(=O)c2ccccc2)cc1	-2.3%	-8.1%	u	-0.3%	u	u
O=C(NCCc1ccccc1)c1ccc2nccnc2c1	-60.6%	-2.2%	3.1%	11.6%	x	x
COc1cc2c(cc1OC)CN(C(=O)COc1ccccc1[N+](=O)[O-])CC2	-4.6%	2.4%	u	-11.1%	2.4%	-14.6%
CC(C)c1c(Cl)c(O)c(-c2ccccc2)c(=O)n1-c1ccc(F)cc1	-17.0%	1.4%	u	-14.0%	u	u
COc1ccc(NCc2ccc([N+](=O)[O-])s2)cc1	-1.2%	-9.6%	u	11.9%	13.5µM*	26.9µM*
S=C=S	x	x	x	-2.4%	x	x
c1cc2c(c(NC3=NCCN3)c1)CCCC2	x	x	x	-13.8%	x	x
CCOC(=O)C1=C(N)OC2=C(C(=O)CC(C)(C)C2)C1c1cc(CSc2nnnn2C)cs1 (centres undefined)	0.4%	1.4%	u	-27.4%	-1.2%	1.4%
CCOC(=O)c1cn(Cc2cccc(Cl)c2)nn1	6.9%	-0.2%	u	-12.5%	26.9µM*	u
O=C(NCCCN1CCCC1=O)c1cc(NS(=O)(=O)c2ccc(F)cc2)cc(NS(=O)(=O)c2ccc(F)cc2)c1	2.5%	-2.0%	8.49µM*	3.2%	3.79µM*	6.75µM*
COc1ccc2c(c1O)-c1cc(O)cc3c1[C@@H](C2)N(C)CC3	x	x	x	2.9%	x	x
CCCN1CCO[C@@H]2c3cc(O)ccc3OC[C@@H]21	x	x	x	2.2%	x	x
NC(=O)CNC(=O)C1CCCc2c1[nH]c1ccc(Cl)cc21 (centres undefined)	-31.5%	-12.1%	6.01µM*	0.7%	2.39µM*	3.38µM*
Cc1cc(C(=O)NNC(=O)Cc2ccc(Cl)c(Cl)c2)c(C)o1	-9.7%	-15.5%	26.9µM*	u	12µM*	30.1µM*
COc1cc(/C=C/c2ccc3c([N+](=O)[O-])cccc3n2)ccc1OCC(=O)O	46.6%	-8.4%	u	-11.6%	-25.2%	u
COc1ccc(N=C2SC(C(N)=O)CC(=O)N2Cc2ccc3c(c2)OCO3)cc1 (centres undefined)	-33.3%	-15.0%	u	0.5%	1.69µM*	u
O=C(O)[C@@H]1C[C@H]2C[C@@H](CP(=O)(O)O)CC[C@H]2CN1	x	x	x	3.5%	x	x
CCCC[C@@H](C)[C@@H](OC(=O)C[C@@H](CC(=O)O)C(=O)O)[C@H](C[C@@H](C)CCCCCC[C@@H](O)C[C@H](O)[C@H](C)N)OC(=O)C[C@@H](CC(=O)O)C(=O)O	x	x	x	-16.9%	x	x
CN(CC(=O)NC(=O)NCc1ccco1)CC(=O)Nc1ccccc1Cl	13.2%	-10.1%	u	6.7%	x	x
O=C(Nc1ccccc1)c1c(O)[nH]c(=O)[nH]c1=O	0.0%	-6.4%	x	-5.8%	x	x
c1ccc2c(CN3CCCCCCC3)c[nH]c2c1	-88.8%	-1.9%	-1.8%	5.1%	x	x
CC(=O)Nc1ccc(OC(=O)N(C)c2ccccc2)cc1	14.2%	-5.4%	-15.5%	-5.4%	x	x
COC(=O)Cn1cc(/C=C2\C(=O)NC(=O)N(c3ccc(OC)cc3)C2=O)c2ccccc21	0.3%	u	-4.2%	-8.7%	x	x
SMILES	BRCA1 expr act	PLK1 PBD inh	Tb PFK inh-1	VDR inhibitor	Tb PFK KinaseGlo	Tb PFK inh-2
CCc1cc(CNC(=O)c2ccc(OC3CCN(CCc4ccccc4)CC3)cc2)on1	-2.1%	-1.3%	15.1µM*	-8.8%	16.9µM*	21.3µM*
COc1ccccc1OCC(=O)N1CCN(Cc2ccc3c(c2)OCO3)CC1	-29.2%	0.0%	-5.3%	-22.3%	x	x
CCC(C)(S(=O)(=O)CC)S(=O)(=O)CC	x	x	x	14.5%	x	x
S=C(NCc1ccc(Cl)c(Cl)c1)NCc1ccco1	-0.1%	u	26.9µM*	-17.0%	10.7µM*	21.3µM*
O=C(Nc1cccc(F)c1)N1CCC2(CC1)CCN(C(=O)Oc1ccccc1)CC2	x	x	x	7.0%	x	x
CC(Nc1cccc([N+](=O)[O-])c1)C(=O)Nc1ccc(S(=O)(=O)N2CCCC2)cc1 (centres undefined)	-30.7%	-0.7%	u	-1.9%	u	u
CC#C[C@]1(O)CC[C@H]2C3C=C(C)C4=CC(=O)C=C[C@]4(C)[C@H]3[C@@H](O)C[C@@]21C (some centres undefined)	x	x	x	-0.3%	x	x
O=C(O)c1ccc(Nc2ncnc3c2cnn3Cc2ccccc2)cc1	0.0%	29.9µM*	u	u	u	u
CC1CC[C@@]2(NC1)OC1CC3C4CC[C@@H]5CC(O)CC[C@@]5(C)C4CC[C@]3(C)C1C2C (some centres undefined)	x	x	x	-10.3%	x	x
